Screening results as filed in PubChem.
Shown are actives, neighbours in structure and some others; about 1.1% of the full set was active somewhere.
ugtP null kill: growth inhibition of ugtP-null S. aureus, primary screen, RN4220 ugtP deletion, OD600; growth inhibition, % (test concentration not listed); 16 h; 330,000 tested, 0.54% active; in the data active = growth inhibition above about 68%;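 also: plate controls were untreated wells for no effect and antibiotic for full effect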
SSB-PriA inh: inhibitors of Klebsiella pneumoniae PriA binding to SSB C-terminal tail, primary screen, biochemical, AlphaScreen | inhibition, % at 33 µM | 430,000 tested, 0.6% active | AlphaScreen SSBct-PriA binding, biotinylated peptide; in the data active = inhibition mostly above about 37%, no sharp cut-off; inactive = mostly below about 20%;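 also: plate controls were negative control peptide for no effect and reference peptide for full effect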
Mtb hypoxia inh: PubChem AID 1159583 | fluorescence inhibition, % (test concentration not listed) | M. tuberculosis hypoxia-regulated fluorescent reporter, fluorescence | 300,000 tested, 0.1% active; in the data active = fluorescence inhibition mostly above about 23%, no sharp cut-off; inactive = mostly below about 17%
Sa RN4220 lethal: growth inhibition of S. aureus RN4220, primary screen, OD600 | 16 h | inhibition, % (concentration not given with the values) | 330,000 tested, 0.33% active; in the data active = inhibition above about 85%;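 also: plate controls were untreated cells for no effect and reference antibiotic for full effect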
* marks the source's active call; other numbers are inactive results; . = not tested or not shown; ! = a repeat was not active.

SMILES	ugtP null kill	SSB-PriA inh	Mtb hypoxia inh	Sa RN4220 lethal
CCOc1ccc(NC(=O)Cn2nc(-c3ccco3)c3sc(N4CCCCC4)nc3c2=O)cc1	.	-8.0	.	.
COc1ccccc1CC(=O)N1CCN(c2ccccn2)CC1	3.6	-8.8	12.0	6.6
O=C(Nc1ccccc1C(F)(F)F)N1CCCSCC1CN1CCCC1 (configuration not stated)	.	-1.0	.	.
Cc1ccccc1NC(=S)c1ccc2ccccc2n1	19.6	65.0*!	0.7	-6.1
CC1CCC(C(C)C)C(OC(=O)COC(=O)c2ccccc2N)C1 (configuration not stated)	94.2*	-16.3	7.0	-1.1
O=C(CSc1nc2ccccc2[nH]1)c1c[nH]c2ccccc12	-0.6	64.7*	-0.6	5.3
Cc1cccc(Nc2c([N+](=O)[O-])cc(C(=O)N3CC(=O)Nc4ccccc43)cc2[N+](=O)[O-])c1	.	8.4	.	.
CCc1cc2c(=O)[nH]c(-c3ccccn3)nc2s1	-20.0	66.3*	8.7	14.4
Cc1cc(=O)n2c(n1)SCC2CC(=O)N1CCN(C(=O)c2ccco2)CC1 (configuration not stated)	.	-9.0	.	.
O=C(NCCN1CCN(C(=O)c2cc3ccccc3oc2=O)CC1)c1cc2ccccc2oc1=O	6.4	94.2*	12.2	2.2
Cc1ccc(S(=O)(=O)N2[C@@H](c3ccc(C(C)(C)C)cc3)C(C(=O)O)=CC[C@H]2c2ccc(C(C)C)cc2)cc1	88.3*	0.9	-1.5	96.8*
Cn1cc(NC(=O)Nc2ccc(OC(F)(F)F)cc2)c2ccccc21	.	-1.0	.	.
CCCN(CC(=O)Nc1ccccc1C)C(=O)c1ccc2ccccc2n1	0.4	-14.5	-20.5	-0.3
CCC[C@@H](CN1CCC[C@H]1CN1C(N)=NC[C@H]1CC(C)C)N1C[C@@H]([C@H](C)CC)N(CCCC2CCCC2)C1=N	100.6*	-0.8	.	100.6*
CC(C)=CC(=O)Nc1cnn(C2CCOC2)c1 (configuration not stated)	.	-2.0	.	.
O=C(N/C(=C/C=C/c1ccccc1)C(=O)N1CCCCC1)c1ccc([N+](=O)[O-])cc1	-6.1	39.1*	-2.8	7.2
CCC(Sc1ccc2nnc(-c3ccc(F)cc3)n2n1)C(=O)O (configuration not stated)	9.2	-4.3	3.6	-0.9
CN(C)CCOc1nc(-c2ccccc2)nc2c1oc1ccccc12	0.4	-8.0	40.5*	1.8
CSc1ncc(-c2ccc(C)cc2)n1-c1ccccc1C	.	58.0*	.	.
Cc1ccc(-n2nnnc2CNC(=O)c2cc(=O)c3ccccc3o2)cc1	.	-1.0	.	.
CCc1ccc(CN2CCC(C(=O)Nc3cccc(-c4nnc(C)s4)c3)CC2)o1	9.5	56.5*	3.4	2.9
COc1ccc(-c2cc(=O)[nH]c(SCc3nc(-c4ccc(OC)cc4OC)no3)n2)cc1	.	-4.0	.	.
CC1=C(C(=O)Nc2ccccc2)C(c2ccc(C)cc2)N=C(Nc2nc3ccccc3o2)N1 (configuration not stated)	-10.4	-14.9	37.0*	30.5
Cc1nc(-c2cccs2)sc1CNC(=O)[C@H]1CC(=O)N(c2cccc(F)c2)C1	.	-1.0	.	.
COC(=O)c1c(NC(=O)c2ccccc2OC)sc2c1CCN(C(C)=O)C2	.	-14.0	.	.
SMILES	ugtP null kill	SSB-PriA inh	Mtb hypoxia inh	Sa RN4220 lethal
Cc1c(CC(=O)O)c(=O)oc2c(C)c3occ(-c4ccc(F)cc4)c3cc12	99.6*	-2.1	-1.4	95.0*
CCCCNC(=O)c1cc(-c2ccccc2)oc1C	.	2.0	.	.
COc1ccc(Cn2c(SCc3ccc(C)cc3)nc3cc(OC)c(OC)cc3c2=N)cc1Cl	99.5*	-13.7	6.5	100.2*
O=C(CSc1ccc(-c2ccccn2)nn1)NCc1ccco1	.	71.0*	.	.
O=C(Nc1ncnc2sccc12)c1cccc([N+](=O)[O-])c1	.	0.0	.	.
O=c1[nH]nc(-c2ccco2)c2sc(N3CCCC3)nc12	.	2.0	.	.
O=C(O)c1cc(I)ccn1	.	66.6*	.	.
CC(NCc1ccc(Cl)cc1Cl)C(O)c1ccccc1 (configuration not stated)	-7.1	-18.3	-1.1	2.7
COc1cccc(CNCCc2c[nH]c3ccccc23)c1OCc1ccccc1	-33.3	44.8*	2.2	4.0
CCCC(CN1CCCC1CN1C(N)=NCC1Cc1ccccc1)N1CC(Cc2ccccc2)N(CCCC2CCCC2)C1=N (configuration not stated)	100.7*	.	.	100.7*
Cc1ccc(-c2cnc(SCc3ccc(F)cc3)n2-c2ccc(OC(F)(F)F)cc2)cc1	.	-15.0	.	.
CN1CCOc2ccc(NC(=O)CCc3ccccc3Br)cc2C1=O	.	-1.0	.	.
N#Cc1nc(COc2ccccc2)oc1N1CCCCCC1	14.7	109.2*!	4.6	5.8
N#C/C(=C\c1ccc([N+](=O)[O-])o1)c1nc2ccccc2[nH]1	100.1*	-2.0	.	99.9*
O=C(NCCCN1CCOCC1)c1cc2ccccc2oc1=O	-3.3	-15.6	16.6	3.5
Cc1ccc(OCc2nc(C#N)c(N3CCOCC3)o2)cc1	.	82.0*	.	.
CC(C)=CCc1c(O)cc2c(=O)c3ccc(O)cc3oc2c1O	35.3	4.5	.	-3.4
S=C(N=Nc1ccccc1)NNc1ccccc1	-1.6	71.9*	8.2	-0.2
Cc1nc(-c2ccco2)sc1CNS(=O)(=O)Cc1ccccc1	.	2.0	.	.
CC(Oc1ccc(F)cc1)C(=O)Nc1nc(-c2ccccn2)cs1 (configuration not stated)	0.2	57.3*	12.5	21.5
O=C(CSc1ccc2nnc(-c3ccccc3)n2n1)NCc1ccco1	11.8	1.6	-2.8	5.6
CCn1cc(C(=O)NCc2ccccc2)c(=O)c2cc(F)c(N3CCN(C(=O)c4ccco4)CC3)cc21	39.9	13.3	.	27.1
COc1cc(NC(=O)c2ccccc2Cl)c2ncccc2c1	-3.2	-71.1	11.2	-5.6
COc1ccccc1N1CCN(CCNC(=O)C(=O)NC2CC2)CC1	.	-8.0	.	.
Cc1cccc(-n2c(Cc3cccn3C)nnc2SCC(=O)N2CCN(c3ccccc3)CC2)c1C	.	36.0*	.	.
SMILES	ugtP null kill	SSB-PriA inh	Mtb hypoxia inh	Sa RN4220 lethal
COc1ccccc1NC(=O)c1sc(=S)n(-c2ccc(Cl)cc2)c1N	.	36.0*	.	.
CC(=O)N1CCN(Cc2nc(-c3ccc(F)cc3)cs2)CC1	.	-8.0	.	.
COc1ccc(C(=O)NN=C(C)c2ccccn2)cc1OC	.	83.3*	.	.
O=C(Nc1nc(-c2ccccn2)cs1)c1ccc(I)cc1	.	38.9	.	.
NS(=O)(=O)c1ccc(CCNc2cnc3cc(S(=O)(=O)N4CCCCC4)ccc3n2)cc1	.	102.0*	.	.
Cc1c(CCOC(=O)CC23CC4CC(CC(C4)C2)C3)sc[n+]1Cc1ccccc1	100.0*	-4.2	8.0	86.9
O=C(c1ccc(=O)[nH]n1)N1CCCC(Cc2nc(-c3ccccc3F)no2)C1 (configuration not stated)	.	-12.0	.	.
CC1C(=O)NCCN1C(=O)COc1ccc(Cl)cc1Cl (configuration not stated)	.	-12.0	.	.
CC(=O)OCC1=C(C(=O)O)N2C(=O)C(NC(=O)c3ccc(COc4ccc(Cl)cc4)o3)C2SC1 (configuration not stated)	100.2*	-5.8	10.8	99.4*
CCCN1CCCc2cc(CCNC(=O)C(=O)NCc3ccc(OC)cc3)ccc21	.	49.0	.	.
CCN1/C(=C2\SC(=S)N(Cc3ccccc3)C2=O)Sc2ccccc21	-7.2	0.4	-4.7	-3.3
CCN(CC)c1ccc(N)cc1	.	65.1*	.	.
COC(=O)Cc1cc(=O)[nH]c(N=C(N)Nc2cccc(C)c2)n1	.	2.7	.	.
CCn1cc(C(=O)O)c(=O)c2cc(F)c(N3CCN(C(=S)NC(=O)c4ccccc4)CC3)cc21	98.7*	1.2	12.0	98.8*
O=C(NN1CCOCC1)c1csc2nc(-c3ccc(F)cc3)cn12	.	-9.0	.	.
COC(=O)c1ccc(C(=O)Nc2sc3c(c2C#N)CC(C)(C)NC3(C)C)cc1	.	-6.0	.	.
